1 sequence from paper PMC7862700, “An all-to-all approach to the identification of sequence-specific readers for epigenetic DNA modifications on cytosine” can be followed below.

Holding throughout (test): DAPPL (digital affinity profiling via proximity ligation, sequencing); 10 mM Tris-HCl pH 7.5, 50 mM NaCl, 1 mM DTT, 4% glycerol, room temperature, 30 min; GST-TFs on glutathione beads, 16-mer random dsDNA library, 0.1% formaldehyde crosslink after washing; high values mean tight binding
In one experiment the target is T1, FEV (Homo sapiens, UniProt Q99581 1-238).
T1 sequence: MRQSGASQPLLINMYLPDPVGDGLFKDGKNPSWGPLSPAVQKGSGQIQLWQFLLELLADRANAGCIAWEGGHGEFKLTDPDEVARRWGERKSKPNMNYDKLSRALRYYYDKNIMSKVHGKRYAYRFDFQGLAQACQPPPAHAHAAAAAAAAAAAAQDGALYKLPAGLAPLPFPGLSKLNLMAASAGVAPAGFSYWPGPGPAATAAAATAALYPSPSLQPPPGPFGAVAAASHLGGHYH
Particulars: protein: recombinant; tags: N-terminal GST; dsDNA, one strand shown. In short, it runs like this: (§1)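 Binding signal is given per hexamer as its read frequency for a factor divided by its frequency in the tag-only sample. GST-fused human transcription factors were expressed in yeast, captured on glutathione beads, barcoded with DNA and pooled with that sample, then incubated with 200 nmole of a 16-mer random double-stranded DNA library in Tris/NaCl/DTT/glycerol buffer for 30 min at room temperature. The pools were then washed, crosslinked, proximity-ligated, amplified by PCR and sequenced on an Illumina NextSeq500.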

The target of the next experiment is ETV5 (Homo sapiens, UniProt P41161 1-510). Particulars: protein: recombinant; tags: N-terminal GST; dsDNA, one strand shown. In a few lines: as §1
For the next experiment, the target named is HSF1 (Homo sapiens, UniProt Q00613 1-529). Particulars: protein: recombinant; tags: N-terminal GST; chain copies: 3; dsDNA, one strand shown. In a few lines:
as §1

The target in a further experiment is T2, SPIC (Homo sapiens, UniProt Q8N5J4 1-248).
T2 sequence: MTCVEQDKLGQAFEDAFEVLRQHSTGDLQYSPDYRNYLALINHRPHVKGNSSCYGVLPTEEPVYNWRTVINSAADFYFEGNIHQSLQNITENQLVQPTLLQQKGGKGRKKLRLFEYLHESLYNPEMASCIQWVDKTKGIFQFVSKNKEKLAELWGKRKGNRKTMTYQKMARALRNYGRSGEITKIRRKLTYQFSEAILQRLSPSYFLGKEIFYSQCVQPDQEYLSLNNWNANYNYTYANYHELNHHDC
The following applies: protein: recombinant; tags: N-terminal GST; dsDNA, one strand shown. In a few lines: as §1

Another experiment addresses ELF4 (Homo sapiens, UniProt Q99607 1-663). Particulars: protein: recombinant; tags: N-terminal GST; dsDNA, one strand shown. In a few lines:
as §1

The target of another experiment is T3, ELK4 (Homo sapiens, UniProt P28324-2 1-405).
T3 sequence: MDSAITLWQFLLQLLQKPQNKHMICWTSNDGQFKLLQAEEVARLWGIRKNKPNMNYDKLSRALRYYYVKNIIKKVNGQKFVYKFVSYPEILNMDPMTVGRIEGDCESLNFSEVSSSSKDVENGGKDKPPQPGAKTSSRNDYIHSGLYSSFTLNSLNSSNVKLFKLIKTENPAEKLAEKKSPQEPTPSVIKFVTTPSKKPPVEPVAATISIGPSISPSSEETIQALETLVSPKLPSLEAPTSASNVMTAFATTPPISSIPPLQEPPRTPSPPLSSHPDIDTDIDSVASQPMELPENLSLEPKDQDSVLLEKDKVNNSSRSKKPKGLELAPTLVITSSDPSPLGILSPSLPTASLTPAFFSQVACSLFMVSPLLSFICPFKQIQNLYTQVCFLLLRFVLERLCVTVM
The following applies: protein: recombinant; tags: N-terminal GST; dsDNA, one strand shown. In short, it runs like this: as §1

The target in another experiment is T4, ETV2 (Homo sapiens, UniProt O00321 1-342).
T4 sequence: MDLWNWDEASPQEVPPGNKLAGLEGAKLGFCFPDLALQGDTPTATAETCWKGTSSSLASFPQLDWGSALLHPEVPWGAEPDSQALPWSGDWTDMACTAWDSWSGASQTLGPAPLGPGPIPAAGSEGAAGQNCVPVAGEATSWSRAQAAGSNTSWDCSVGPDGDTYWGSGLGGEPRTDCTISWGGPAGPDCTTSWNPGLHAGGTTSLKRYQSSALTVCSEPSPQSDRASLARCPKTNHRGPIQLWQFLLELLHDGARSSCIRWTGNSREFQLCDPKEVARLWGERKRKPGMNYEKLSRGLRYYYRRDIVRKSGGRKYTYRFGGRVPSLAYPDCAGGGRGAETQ
The following applies: protein: recombinant; tags: N-terminal GST; dsDNA, one strand shown. In short, it runs like this:
as §1

The next experiment concerns the target T5, ELF3 (Homo sapiens, UniProt P78545 1-371).
T5 sequence: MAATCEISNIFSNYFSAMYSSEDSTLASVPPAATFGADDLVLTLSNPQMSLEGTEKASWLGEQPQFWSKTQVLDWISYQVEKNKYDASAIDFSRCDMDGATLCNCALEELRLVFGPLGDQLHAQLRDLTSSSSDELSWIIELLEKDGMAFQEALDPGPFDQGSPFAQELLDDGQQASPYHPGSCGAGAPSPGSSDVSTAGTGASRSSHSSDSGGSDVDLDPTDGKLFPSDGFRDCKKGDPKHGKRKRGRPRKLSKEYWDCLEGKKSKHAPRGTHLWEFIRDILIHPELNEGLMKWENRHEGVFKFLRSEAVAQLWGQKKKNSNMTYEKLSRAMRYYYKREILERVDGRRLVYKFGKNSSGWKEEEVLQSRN
The following applies: protein: recombinant; tags: N-terminal GST; dsDNA, one strand shown. In short, it runs like this: as §1

For the next experiment, the target named is CRX (Homo sapiens, UniProt O43186 1-299). Particulars: protein: recombinant; tags: N-terminal GST; dsDNA, one strand shown. In short, it runs like this: as §1
For a further experiment, the target named is ETV1 (Homo sapiens, UniProt P50549 1-477). The following applies: protein: recombinant; tags: N-terminal GST; dsDNA, one strand shown. In short, it runs like this: as §1
A further experiment addresses T6, ERF (Homo sapiens, UniProt P50548 1-548).
T6 sequence: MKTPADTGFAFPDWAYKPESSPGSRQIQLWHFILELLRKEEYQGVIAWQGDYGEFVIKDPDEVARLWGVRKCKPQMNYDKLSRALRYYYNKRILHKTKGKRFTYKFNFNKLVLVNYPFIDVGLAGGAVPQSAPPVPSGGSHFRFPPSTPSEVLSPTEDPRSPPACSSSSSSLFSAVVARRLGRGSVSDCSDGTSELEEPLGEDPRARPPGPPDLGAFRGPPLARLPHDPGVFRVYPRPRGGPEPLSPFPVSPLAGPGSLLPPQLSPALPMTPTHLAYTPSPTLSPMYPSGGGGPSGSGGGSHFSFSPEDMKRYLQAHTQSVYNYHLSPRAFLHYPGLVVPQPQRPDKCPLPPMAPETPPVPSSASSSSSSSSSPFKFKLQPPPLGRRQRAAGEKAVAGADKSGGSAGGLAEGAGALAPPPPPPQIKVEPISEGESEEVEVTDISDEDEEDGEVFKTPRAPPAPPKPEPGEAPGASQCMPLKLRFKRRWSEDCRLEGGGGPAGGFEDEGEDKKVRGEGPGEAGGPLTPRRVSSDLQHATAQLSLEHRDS
The following applies: protein: recombinant; tags: N-terminal GST; dsDNA, one strand shown. In a few lines: as §1

Another experiment deals with T7, ETV3L (Homo sapiens, UniProt Q6ZN32 1-361).
T7 sequence: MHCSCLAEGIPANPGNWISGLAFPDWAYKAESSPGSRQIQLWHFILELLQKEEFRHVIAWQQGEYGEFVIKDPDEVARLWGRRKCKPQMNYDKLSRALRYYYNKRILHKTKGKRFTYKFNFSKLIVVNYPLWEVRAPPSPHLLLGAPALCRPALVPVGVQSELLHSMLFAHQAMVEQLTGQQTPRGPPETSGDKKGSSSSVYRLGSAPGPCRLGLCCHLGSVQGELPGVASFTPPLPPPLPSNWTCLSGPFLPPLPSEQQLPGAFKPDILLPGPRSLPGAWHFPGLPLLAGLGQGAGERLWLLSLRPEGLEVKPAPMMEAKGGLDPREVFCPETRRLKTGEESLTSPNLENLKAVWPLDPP
The following applies: protein: recombinant; tags: N-terminal GST; dsDNA, one strand shown. In short, it runs like this: as §1

The target of another experiment is T8, ETS2 (Homo sapiens, UniProt P15036 1-469).
T8 sequence: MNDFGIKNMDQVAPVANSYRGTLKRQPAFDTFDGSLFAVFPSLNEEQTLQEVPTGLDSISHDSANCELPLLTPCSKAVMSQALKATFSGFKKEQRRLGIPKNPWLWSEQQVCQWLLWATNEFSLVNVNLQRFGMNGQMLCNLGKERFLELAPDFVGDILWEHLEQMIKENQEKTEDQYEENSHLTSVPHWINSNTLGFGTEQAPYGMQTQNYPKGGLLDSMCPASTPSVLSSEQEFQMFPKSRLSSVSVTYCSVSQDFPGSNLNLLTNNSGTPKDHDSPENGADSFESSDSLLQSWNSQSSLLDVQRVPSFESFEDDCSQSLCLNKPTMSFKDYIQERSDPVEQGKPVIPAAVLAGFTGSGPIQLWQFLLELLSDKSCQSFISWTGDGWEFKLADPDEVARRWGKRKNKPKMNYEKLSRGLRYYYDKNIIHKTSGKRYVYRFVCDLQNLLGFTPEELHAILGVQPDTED
The following applies: protein: recombinant; tags: N-terminal GST; dsDNA, one strand shown. In a few lines: as §1

Another experiment addresses T9, SPDEF (Homo sapiens, UniProt O95238 1-335).
T9 sequence: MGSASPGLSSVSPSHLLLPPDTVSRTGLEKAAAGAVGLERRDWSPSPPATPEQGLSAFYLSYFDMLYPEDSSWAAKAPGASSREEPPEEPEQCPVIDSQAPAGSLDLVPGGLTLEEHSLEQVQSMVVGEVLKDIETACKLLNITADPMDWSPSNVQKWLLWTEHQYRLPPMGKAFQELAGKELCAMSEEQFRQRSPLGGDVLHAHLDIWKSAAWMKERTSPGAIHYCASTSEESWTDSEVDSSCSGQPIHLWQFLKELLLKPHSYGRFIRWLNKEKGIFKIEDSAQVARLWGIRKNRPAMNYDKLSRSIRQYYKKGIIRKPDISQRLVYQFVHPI
The following applies: protein: recombinant; tags: N-terminal GST; dsDNA, one strand shown. In a few lines:
as §1

The target of the next experiment is T10, ETV7 (Homo sapiens, UniProt Q9Y603 1-341).
T10 sequence: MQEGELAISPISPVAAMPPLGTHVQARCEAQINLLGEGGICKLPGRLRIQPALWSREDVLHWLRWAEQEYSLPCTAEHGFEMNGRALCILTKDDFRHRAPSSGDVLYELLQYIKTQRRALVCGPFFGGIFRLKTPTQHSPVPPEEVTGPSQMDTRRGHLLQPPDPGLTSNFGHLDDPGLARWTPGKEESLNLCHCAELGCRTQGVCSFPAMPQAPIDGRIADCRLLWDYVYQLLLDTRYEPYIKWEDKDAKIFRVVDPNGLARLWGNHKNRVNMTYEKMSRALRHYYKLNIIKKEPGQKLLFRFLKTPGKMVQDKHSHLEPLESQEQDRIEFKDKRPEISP
The following applies: protein: recombinant; tags: N-terminal GST; dsDNA, one strand shown. In short, it runs like this:
as §1

The next experiment has as its target T11, ELF5 (Homo sapiens, UniProt Q9UKW6-2 1-255).
T11 sequence: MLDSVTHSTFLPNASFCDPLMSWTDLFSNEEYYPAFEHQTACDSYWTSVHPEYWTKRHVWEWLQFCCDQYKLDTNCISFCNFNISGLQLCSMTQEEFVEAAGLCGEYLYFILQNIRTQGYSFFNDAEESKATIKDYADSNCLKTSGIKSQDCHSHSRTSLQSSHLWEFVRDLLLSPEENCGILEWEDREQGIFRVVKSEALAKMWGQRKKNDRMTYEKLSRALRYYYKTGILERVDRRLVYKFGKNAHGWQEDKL
Particulars: protein: recombinant; tags: N-terminal GST; dsDNA, one strand shown. In short, it runs like this: as §1

A further experiment deals with T12, ETV3 (Homo sapiens, UniProt P41162-2 1-143).
T12 sequence: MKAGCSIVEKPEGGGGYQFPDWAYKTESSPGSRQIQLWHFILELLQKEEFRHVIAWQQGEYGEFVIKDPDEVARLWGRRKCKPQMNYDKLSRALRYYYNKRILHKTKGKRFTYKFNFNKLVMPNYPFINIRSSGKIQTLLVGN
Particulars: protein: recombinant; tags: N-terminal GST; dsDNA, one strand shown. In short, it runs like this: as §1

Another experiment has as its target ETV6 (Homo sapiens, UniProt P41212 1-452). Particulars: protein: recombinant; tags: N-terminal GST; dsDNA, one strand shown. In short, it runs like this: as §1

ETV6, sequence (P41212 whole entry): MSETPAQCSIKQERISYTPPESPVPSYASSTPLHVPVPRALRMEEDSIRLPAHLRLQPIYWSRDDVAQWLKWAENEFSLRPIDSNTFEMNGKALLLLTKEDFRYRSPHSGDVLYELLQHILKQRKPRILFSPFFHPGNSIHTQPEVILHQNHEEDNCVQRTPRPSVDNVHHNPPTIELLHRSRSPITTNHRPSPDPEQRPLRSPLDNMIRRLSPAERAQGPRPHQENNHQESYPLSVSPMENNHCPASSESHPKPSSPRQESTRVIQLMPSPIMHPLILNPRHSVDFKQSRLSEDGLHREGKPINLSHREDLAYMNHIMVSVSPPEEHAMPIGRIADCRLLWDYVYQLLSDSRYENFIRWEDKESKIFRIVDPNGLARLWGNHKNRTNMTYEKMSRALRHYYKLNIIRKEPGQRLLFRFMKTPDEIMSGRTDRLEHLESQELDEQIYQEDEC
ELF4, sequence (Q99607 whole entry): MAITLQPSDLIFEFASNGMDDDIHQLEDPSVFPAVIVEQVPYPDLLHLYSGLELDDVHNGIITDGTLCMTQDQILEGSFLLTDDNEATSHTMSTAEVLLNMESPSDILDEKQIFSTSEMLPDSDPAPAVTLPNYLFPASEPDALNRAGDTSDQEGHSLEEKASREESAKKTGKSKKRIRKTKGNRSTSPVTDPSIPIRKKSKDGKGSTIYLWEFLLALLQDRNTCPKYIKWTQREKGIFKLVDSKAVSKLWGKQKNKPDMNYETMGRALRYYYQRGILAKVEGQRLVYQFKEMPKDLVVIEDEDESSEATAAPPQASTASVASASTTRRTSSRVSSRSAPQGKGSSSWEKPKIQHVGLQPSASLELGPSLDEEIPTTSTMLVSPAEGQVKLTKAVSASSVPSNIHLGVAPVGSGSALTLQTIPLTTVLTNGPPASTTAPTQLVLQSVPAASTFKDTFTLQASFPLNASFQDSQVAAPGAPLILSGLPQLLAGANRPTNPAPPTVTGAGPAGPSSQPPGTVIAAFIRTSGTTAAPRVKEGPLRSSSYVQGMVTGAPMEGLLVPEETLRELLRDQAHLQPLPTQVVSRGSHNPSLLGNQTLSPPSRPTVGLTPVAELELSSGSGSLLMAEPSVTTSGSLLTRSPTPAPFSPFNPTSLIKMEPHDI
ETV5, sequence (P41161 whole entry): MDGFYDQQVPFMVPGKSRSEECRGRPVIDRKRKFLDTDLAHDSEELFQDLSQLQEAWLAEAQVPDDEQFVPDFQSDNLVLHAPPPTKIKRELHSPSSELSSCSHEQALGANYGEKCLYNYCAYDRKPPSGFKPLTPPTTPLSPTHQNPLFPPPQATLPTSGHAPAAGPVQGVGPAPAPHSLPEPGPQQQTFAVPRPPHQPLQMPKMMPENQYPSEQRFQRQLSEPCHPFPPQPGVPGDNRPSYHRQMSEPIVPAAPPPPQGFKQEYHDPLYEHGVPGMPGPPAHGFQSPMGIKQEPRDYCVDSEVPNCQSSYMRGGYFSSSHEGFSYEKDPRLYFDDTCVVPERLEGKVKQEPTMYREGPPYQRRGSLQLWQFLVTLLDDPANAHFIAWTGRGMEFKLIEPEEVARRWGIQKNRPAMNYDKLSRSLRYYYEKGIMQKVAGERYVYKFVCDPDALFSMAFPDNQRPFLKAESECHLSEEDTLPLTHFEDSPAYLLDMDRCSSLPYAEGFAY
ETV1, sequence (P50549 whole entry): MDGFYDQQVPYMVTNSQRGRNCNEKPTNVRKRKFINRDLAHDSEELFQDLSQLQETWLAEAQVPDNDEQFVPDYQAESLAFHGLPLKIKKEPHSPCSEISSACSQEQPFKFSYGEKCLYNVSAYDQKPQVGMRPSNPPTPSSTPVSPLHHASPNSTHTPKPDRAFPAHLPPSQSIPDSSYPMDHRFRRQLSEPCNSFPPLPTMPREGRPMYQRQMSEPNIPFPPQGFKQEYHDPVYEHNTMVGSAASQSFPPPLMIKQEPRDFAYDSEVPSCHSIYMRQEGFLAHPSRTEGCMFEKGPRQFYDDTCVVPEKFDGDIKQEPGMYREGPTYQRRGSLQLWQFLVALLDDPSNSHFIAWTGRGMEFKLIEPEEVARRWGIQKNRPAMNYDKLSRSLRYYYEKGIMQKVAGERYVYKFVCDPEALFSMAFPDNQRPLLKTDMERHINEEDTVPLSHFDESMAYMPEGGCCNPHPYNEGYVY
CRX, sequence (O43186 whole entry): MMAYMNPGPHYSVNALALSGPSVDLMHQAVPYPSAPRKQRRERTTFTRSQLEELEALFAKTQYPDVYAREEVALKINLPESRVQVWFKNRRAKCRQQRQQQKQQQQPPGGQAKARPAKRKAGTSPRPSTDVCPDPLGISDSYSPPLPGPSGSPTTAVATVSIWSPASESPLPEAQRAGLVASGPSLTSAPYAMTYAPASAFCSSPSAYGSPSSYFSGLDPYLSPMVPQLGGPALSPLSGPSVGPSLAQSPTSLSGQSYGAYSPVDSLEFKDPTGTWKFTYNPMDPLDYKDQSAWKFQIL
HSF1, sequence (Q00613 whole entry): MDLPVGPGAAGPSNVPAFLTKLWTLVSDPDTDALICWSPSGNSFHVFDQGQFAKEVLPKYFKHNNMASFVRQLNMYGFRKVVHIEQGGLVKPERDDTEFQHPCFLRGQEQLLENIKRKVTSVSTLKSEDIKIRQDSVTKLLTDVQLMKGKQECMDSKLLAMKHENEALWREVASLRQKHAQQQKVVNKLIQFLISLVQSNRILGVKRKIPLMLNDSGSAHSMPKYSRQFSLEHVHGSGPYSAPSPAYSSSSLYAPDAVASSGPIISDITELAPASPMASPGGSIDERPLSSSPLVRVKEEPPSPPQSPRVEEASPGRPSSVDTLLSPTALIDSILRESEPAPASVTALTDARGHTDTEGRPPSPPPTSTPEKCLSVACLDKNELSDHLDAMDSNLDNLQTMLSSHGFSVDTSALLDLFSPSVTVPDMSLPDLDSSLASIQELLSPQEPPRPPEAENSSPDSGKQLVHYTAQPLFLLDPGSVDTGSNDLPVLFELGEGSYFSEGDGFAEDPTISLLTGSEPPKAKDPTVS

Consider TATCCA, for which the binding signal is 1.29 fold enrichment (6-mer frequency, TF over GST control) with FEV; 1.27 fold enrichment (6-mer frequency, TF over GST control) with ETV5; 1.49 fold enrichment (6-mer frequency, TF over GST control) in the experiment with HSF1; 1.4 fold enrichment (6-mer frequency, TF over GST control) in the experiment with SPIC; 1.29 fold enrichment (6-mer frequency, TF over GST control) in the experiment with ELF4; 1.33 fold enrichment (6-mer frequency, TF over GST control) with ELK4. In addition, the binding signal is 1.37 fold enrichment (6-mer frequency, TF over GST control) in the experiment with ETV2; 1.31 fold enrichment (6-mer frequency, TF over GST control) in the experiment with ELF3; 1.75 fold enrichment (6-mer frequency, TF over GST control) in the experiment with CRX; 1.27 fold enrichment (6-mer frequency, TF over GST control) with ETV1; 1.27 fold enrichment (6-mer frequency, TF over GST control) in the experiment with ERF; 1.28 fold enrichment (6-mer frequency, TF over GST control) with ETV3L. Besides, the binding signal was 1.28 fold enrichment (6-mer frequency, TF over GST control) with ETS2; 1.21 fold enrichment (6-mer frequency, TF over GST control) with SPDEF; 1.34 fold enrichment (6-mer frequency, TF over GST control) with ETV7; 1.27 fold enrichment (6-mer frequency, TF over GST control) with ELF5; 1.23 fold enrichment (6-mer frequency, TF over GST control) in the experiment with ETV3; 1.2 fold enrichment (6-mer frequency, TF over GST control) with ETV6.
